MITF TRPM1 inh – inhibitors of MITF-driven TRPM1 promoter in melanoma cells; SK-MEL-5 TRPM1 promoter luciferase, 24 h; inhibition, % at 12.5 µM; 330,000 tested, 0.83% active;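 active means mean inhibition across replicates of 60% or more, whatever share of single replicates reaches that level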
Shn3 3UTR inh – reduces Shn3 3'UTR luciferase signal in osteoblasts; Clone20 osteoblast Shn3 3'UTR firefly luciferase, 24 h; inhibition, % at 12.5 µM; 360,000 tested, 0.52% active;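 active means mean inhibition of at least 75% with every replicate also reaching 75%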
KKLEB cytotox – counter-screen for CF NF-kB inhibitors: cytotoxicity; KKLEB CF airway cells viability, ATPlite luminescence, overnight; hits give low values; cells stimulated with P. aeruginosa culture filtrate; activity change (cytotoxicity), % at 5 µM; 360,000 tested, 0.36% active;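 active means corrected activity change at or below -50% at 5 µM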
HIF-2a inh – inhibitors of HIF-2a; 786-0 RCC cells HIF-2a reporter, luciferase luminescence, overnight; inhibition, % at 18.8 µM; 360,000 tested, 0.72% active; AID 624352;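 active means inhibition of the luminescence signal of 40% or more relative to plate controls, in a single-dose primary screen at 18.75 µM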
CF NFkB inh – cystic fibrosis NF-kB activation inhibition; KKLEB NF-kB-GFP reporter, PAF-induced, GFP fluorescence overnight; inhibition, % at 5 µM; 360,000 tested, 0.86% active;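 active means at least 50% inhibition at 5 µM, scaled per plate between neutral and stimulator controls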;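 further: PAF is a Pseudomonas aeruginosa culture filtrate used as stimulus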
Peg3 promoter – reduces Peg3 promoter-driven luciferase expression in HeLa; HeLa PEG-Prom luciferase reporter, luminescence, overnight; inhibition, % at 20 µM; 360,000 tested, 1.7% active;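 active means inhibition of at least 50% at 20 µM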
Of the large screens only hits and unclear results are named; the others gave an inactive call. Most compounds without a hit are left out; they make up all but 2.8% or so of the library.

CN(C)C(=S)SSC(=S)N(C)C	Peg3 promoter 56
Cc1ccc(-c2cc(-c3ccc(C)cc3)[n+](C)o2)cc1	MITF TRPM1 inh 63
CC[C@H]1CN2CC[C@@]3(C(=O)Nc4ccccc43)[C@@H]2C[C@@H]1/C(=C\OC)C(=O)OC	none (no result: MITF TRPM1 inh)
COc1cccc(C(c2nnnn2C2CCCC2)N2CCC3(CC2)C(=O)NCN3c2ccccc2)c1OC (stereo not drawn)	none (no result: MITF TRPM1 inh)
CC(=O)O[C@@H]1CC[C@]2(C)C3CC[C@@]4(C)C(C[C@@H](O)[C@@H]4O)C3[C@@H](OC(C)=O)C[C@H]2C1 (stereo partly drawn)	none
COCC(=O)N1Cc2ccccc2-n2nncc2C1	none
C=CCn1c(O)c(C(C)=NCc2cc(OC)cc(OC)c2)c(=O)[nH]c1=O	Peg3 promoter 54
CCOC(=O)c1ccccc1C(=O)OCC	none
COc1ccc(-n2nnnc2C(c2ccccc2)N2CCC(n3c(=O)[nH]c4ccccc43)CC2)cc1 (stereo not drawn)	KKLEB cytotox -70, CF NFkB inh 81, Peg3 promoter 64 (no result: MITF TRPM1 inh)
CCOC(=O)c1ccc(-[n+]2c(-c3ccccc3)cc(-c3ccccc3)cc2-c2ccccc2)cc1	MITF TRPM1 inh 77 (no result: Shn3 3UTR inh, KKLEB cytotox, HIF-2a inh, CF NFkB inh, Peg3 promoter)
COc1cc2c3c(c1OC)Oc1ccc(cc1)C[C@H]1c4c(cc(OC)c(OC)c4Oc4ccc(cc4)C[C@@H]3N(C)CC2)CCN1C	MITF TRPM1 inh 91, Peg3 promoter 87
CS(=O)(=O)NNP(=O)(NNS(C)(=O)=O)NC(=O)c1ccc(Br)cc1	none
C[C@@H]1O[C@@H](O[C@H]2C[C@@H](O)[C@]3(CO)[C@H]4[C@H](O)C[C@]5(C)[C@@H](C6=CC(=O)OC6)CC[C@]5(O)[C@@H]4CC[C@]3(O)C2)[C@H](O)[C@H](O)[C@H]1O	MITF TRPM1 inh 70, HIF-2a inh 88, CF NFkB inh 91, Peg3 promoter 103
CC(C)c1ccc(N2C(=O)NC(=O)/C(=C/C=C/c3ccco3)C2=O)cc1	MITF TRPM1 inh 99, CF NFkB inh 84, Peg3 promoter 74
O=C(O)c1ccccc1-c1ccc(C=C2C(=O)N(c3ccccc3)C(=S)N(c3ccccc3)C2=O)o1	none
Cc1ccsc1C(=O)C1CCCN(Cc2sc(N(C)C)nc2Cl)C1 (stereo not drawn)	none
CC12CC[C@H]3[C@@H](CCC4(O)C[C@H](O)CCC34/C=N/NC(=O)c3ccccc3Cl)C1(O)CCC2C1=CC(=O)OC1 (stereo partly drawn)	none
COc1ccc2c3c1OC1C(=O)CC[C@@]4(O)[C@@H](C2)N(C)CC[C@]314 (stereo partly drawn)	Peg3 promoter 50
CCOC(=O)c1cccc(-[n+]2c(-c3ccccc3)cc(-c3ccccc3)cc2-c2ccccc2)c1	MITF TRPM1 inh 68
CCOC(=O)[C@]12Cc3cc4ccccc4cc3[C@H]1N(Cc1ccccc1)C(=O)c1cc(OC)ccc12	none (no result: MITF TRPM1 inh, Shn3 3UTR inh, KKLEB cytotox, CF NFkB inh, Peg3 promoter)
CN1C(=O)C(C)(C2=CCCCC2)C(=O)NC1=S (stereo not drawn)	Peg3 promoter 93
CC(C)c1cc(Br)c(NC(=O)Nc2cccnc2)c(Br)c1	none
CCC(=NCCCn1ccnc1)c1c(O)n(-c2ccc(OC)cc2)c(=O)[nH]c1=O	none
O=C(Nc1cccc(OC(=O)N2CCCCC2)c1)N1CCCCC1	none
ClCCN1CCSCC1	none
CCC(=O)O[C@H]1CC[C@H]2[C@@H]3CCC4=CC(=O)CC[C@]4(C)[C@H]3CC[C@]12C	Peg3 promoter 53
CCN1C[C@]2(COC)CC[C@H](OC)[C@@]34C1[C@]1(OCO[C@@]15C[C@H](OC)[C@H]1C[C@@H]3[C@@H]5[C@H]1OC)[C@@H](O)[C@H]24	Shn3 3UTR inh 89
CC1(C)CC[C@]2(C)CC[C@]3(C)C4C[C@@H]5OO[C@@]6(O5)C(CCCC6(C)C)[C@]4(C)CC[C@@]3(C)C2C1 (stereo partly drawn)	CF NFkB inh 56
Cc1ccc(-c2cc(-c3ccc(C)cc3)[n+](-c3ccc(C(=O)[O-])cc3)c(-c3ccc(C)cc3)c2)cc1	none
COc1cc2c(c(OC)c1OC)-c1ccc(O)cc1[C@@H](NC(C)=O)CC2	MITF TRPM1 inh 65
COC(=O)C1=C(c2ccc(Cl)c(C(F)(F)F)c2)C[C@@H]2CC[C@H]1N2C(=O)NCCOc1ccc(OC)cc1	none
O=c1[nH]c2ccccc2n1C1CCN(C(c2nnnn2-c2ccc3c(c2)OCCO3)C2CC2)CC1 (stereo not drawn)	KKLEB cytotox -87, CF NFkB inh 84, Peg3 promoter 78 (no result: MITF TRPM1 inh)
O=C1NCN(c2ccccc2)C12CCN(C(c1cccs1)c1nnnn1-c1ccc3c(c1)OCCO3)CC2 (stereo not drawn)	none (no result: MITF TRPM1 inh)
COc1ccc(-n2nnnc2C(c2ccnc3ccccc23)N2CCC(n3c(=O)[nH]c4ccccc43)CC2)cc1 (stereo not drawn)	none (no result: MITF TRPM1 inh)
COc1cc2c3cc1Oc1cc(ccc1O)C[C@@H]1c4c(cc(OC)c(O)c4Oc4ccc(cc4)C[C@H]3N(C)CC2)CCN1C	KKLEB cytotox -66, Peg3 promoter 68
CCN(CC)c1ccc(CNCCc2ccc(F)cc2)cc1	Peg3 promoter 64
CCc1ccc(N2C(=O)NC(=O)/C(=C\C=C\c3ccco3)C2=O)cc1	MITF TRPM1 inh 102, Peg3 promoter 91
Clc1cccc(N2Cc3cc(-c4ccccc4)ccc3-n3nncc3C2)c1	Peg3 promoter 101 (no result: MITF TRPM1 inh)
COc1cc2c3cc1Oc1c(OC)c(OC)cc4c1[C@H](Cc1ccc(cc1)Oc1cc(ccc1O)C[C@H]3N(C)CC2)N(C)CC4	MITF TRPM1 inh 80, Peg3 promoter 70
C[n+]1c(-c2ccccc2)c2cc(N)ccc2c2ccc(N)cc21	MITF TRPM1 inh 62, Peg3 promoter 74
COc1ccc(OC)c(N=Cc2c(O)n(Cc3ccccc3)c(=S)[nH]c2=O)c1	none
CC(NS(C)(=O)=O)c1nnc2n1-c1ccc(Br)cc1C(c1ccccc1Cl)=NC2 (stereo not drawn)	none
O=c1[nH]c2ccccc2n1C1CCN(C(c2ccccc2)c2nnnn2-c2ccc3c(c2)OCCO3)CC1 (stereo not drawn)	KKLEB cytotox -87, CF NFkB inh 84, Peg3 promoter 68 (no result: MITF TRPM1 inh)
CN1CCC(N(C)c2nc(-c3ccc([N+](=O)[O-])cc3)nc3ccccc23)CC1	MITF TRPM1 inh inconclusive, Peg3 promoter 108
O=C1/C(=C/c2ccc([N+](=O)[O-])cc2)N2CCC1CC2	none
CN1CCc2cc(O)cc3c2[C@H]1Cc1ccc(O)c(O)c1-3	KKLEB cytotox -77

Screening results (PubChem)
